Laboratory results: the supplement of paper PMC9023506
Where a name gives a salt, the structure may show the parent alone.

system: Danio rerio larvae (5 dpf); experiment: optomotor response to green moving lines, difference vs DMSO (percentage points (treated minus DMSO)); higher = more of the behaviour than the DMSO vehicle control; conditions: 10 µM; exposure time: 3 h pre-incubation + 3 h imaging
Description: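 5-dpf wild-type zebrafish larvae were imaged in 96-well plates. They were treated with 190 Tocris FDA-approved drugs at 10 µM (1 µl/ml DMSO) for 3 h before and 3 h during imaging at 28.5 °C, 48 larvae per drug. Automated image analysis gave % time moving and optomotor responses. Values are drug group mean minus DMSO vehicle mean (n=844), in percentage points, for 10 behaviours.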

Row | SMILES | optomotor response to green moving lines
1 | Cc1ccc(-c2cc(C(F)(F)F)nn2-c2ccc(S(N)(=O)=O)cc2)cc1 [Celecoxib] | 0.469
2 | CCCCC1=NC2(CCCC2)C(=O)N1Cc1ccc(-c2ccccc2-c2nnn[nH]2)cc1 [Irbesartan] | -19
3 | NS(=O)(=O)c1cc(C(=O)O)c(NCc2ccco2)cc1Cl [Furosemide] | -6.99
4 | CCCCCOC(=O)Nc1nc(=O)n([C@@H]2O[C@H](C)[C@@H](O)[C@H]2O)cc1F [Capecitabine] | 1.46
5 | CC(=O)Oc1ccccc1C(=O)O [Aspirin] | -12.5
6 | Cc1ccc(N(CC2=NCCN2)c2cccc(O)c2)cc1 [Phentolamine Mesylate] | 5.31
7 | NC(=O)N1c2ccccc2C=Cc2ccccc21 [Carbamazepine] | -0.434
8 | Cc1nc(Nc2ncc(C(=O)Nc3c(C)cccc3Cl)s2)cc(N2CCN(CCO)CC2)n1 [Dasatinib] | -4.87
9 | COc1ccc(-c2ccc3cc(C(=O)O)ccc3c2)cc1C12CC3CC(CC(C3)C1)C2 [Adapalene] | -2.82
10 | COc1ccccc1Oc1c(NS(=O)(=O)c2ccc(C(C)(C)C)cc2)nc(-c2ncccn2)nc1OCCO [Bosentan] | -5.7
11 | COc1ccccc1OCCNCC(O)COc1cccc2[nH]c3ccccc3c12 (stereo not given) [Carvedilol] | -14.2
12 | Clc1ccccc1C(c1ccccc1)(c1ccccc1)n1ccnc1 [Clotrimazole] | -19.6
13 | Cc1ccsc1C(=CCCN1CCC[C@@H](C(=O)O)C1)c1sccc1C [Tiagabine hydrochloride] | 8.59
14 | CN1CC2c3ccccc3Oc3ccc(Cl)cc3C2C1 (stereo not given) [Asenapine maleate] | -9.85
15 | N[C@@H]1[C@H]2CN(c3nc4c(cc3F)c(=O)c(C(=O)O)cn4-c3ccc(F)cc3F)C[C@@H]12 [Trovafloxacin mesylate] | -4.23
16 | Cc1nc(-c2ccc(OCC(C)C)c(C#N)c2)sc1C(=O)O [Febuxostat] | -4.77
17 | NC(=O)OCC(COC(N)=O)c1ccccc1 [Felbamate] | -9.03
18 | O=C1CCc2cc(OCCCCc3nnnn3C3CCCCC3)ccc2N1 [Cilostazol] | 3.44
19 | Clc1ccc2nsnc2c1NC1=NCCN1 [Tizanidine hydrochloride] | -0.817
20 | COC(c1ccccc1)(c1ccccc1)[C@H](Oc1nc(C)cc(C)n1)C(=O)O [Ambrisentan] | -4.71

Row | SMILES | optomotor response to green moving lines
21 | Nc1ncn([C@@H]2O[C@H](CO)[C@@H](O)[C@H]2O)c(=O)n1 [5-Azacytidine] | 1.33
22 | O=c1[nH]c(=O)n([C@H]2C[C@H](O)[C@@H](CO)O2)cc1C(F)(F)F [Trifluorothymidine] | 6.4
23 | CC(C)n1c(/C=C/C(O)CC(O)CC(=O)O)c(-c2ccc(F)cc2)c2ccccc21 (stereo not given) [Fluvastatin sodium] | -3.1
24 | CC(=O)S[C@@H]1CC2=CC(=O)CC[C@]2(C)[C@H]2CC[C@@]3(C)[C@@H](CC[C@@]34CCC(=O)O4)[C@H]12 [Spironolactone] | 3.9
25 | CC(CCc1ccc(O)cc1)NCCc1ccc(O)c(O)c1 (stereo not given) [Dobutamine hydrochloride] | 4.26
26 | CC(=O)O[C@H]1C(=O)[C@@]2(C)[C@H]([C@H](OC(=O)c3ccccc3)[C@]3(O)C[C@H](OC(=O)[C@H](O)[C@@H](NC(=O)c4ccccc4)c4ccccc4)C(C)=C1C3(C)C)[C@]1(OC(C)=O)CO[C@@H]1C[C@@H]2O [Taxol] | -4.62
27 | COc1ccc(Cl)cc1C(=O)NCCc1ccc(S(=O)(=O)NC(=O)NC2CCCCC2)cc1 [Glibenclamide] | 9.49
28 | CCOC(=O)c1ncn2c1CN(C)C(=O)c1cc(F)ccc1-2 [Flumazenil] | 15
29 | CC(C)Nc1cccnc1N1CCN(C(=O)c2cc3cc(NS(C)(=O)=O)ccc3[nH]2)CC1 [Delavirdine mesylate] | -4.7
30 | C[C@H]1O[C@H](O[C@H]2[C@H](O)[C@@H](O)[C@@H](O[C@H]3[C@H](O)[C@@H](O)C(O)O[C@@H]3CO)O[C@@H]2CO)[C@H](O)[C@@H](O)[C@@H]1N[C@H]1C=C(CO)[C@@H](O)[C@H](O)[C@H]1O (stereo not given in full) [Acarbose] | 6.59
31 | Nc1cccc2c1CN(C1CCC(=O)NC1=O)C2=O (stereo not given) [Lenalidomide] | 7.44
32 | CCOC(=O)[C@H](CCc1ccccc1)N[C@H]1CCc2ccccc2N(CC(=O)O)C1=O [Benazepril hydrochloride] | 11.6
33 | CN(CCOc1ccc(CC2SC(=O)NC2=O)cc1)c1ccccn1 (stereo not given) [Rosiglitazone] | 1.76
34 | OCCN(CCO)c1nc(N2CCCCC2)c2nc(N(CCO)CCO)nc(N3CCCCC3)c2n1 [Dipyridamole] | 5.01
35 | CC(C)(C#N)c1cc(Cn2cncn2)cc(C(C)(C)C#N)c1 [Anastrozole] | -2.71
36 | COC(=O)C1=C(C)NC(C)=C(C(=O)OC(C)C)C1c1cccc2nonc12 (stereo not given) [Isradipine] | -1.42
37 | CS(=O)(=O)CCNCc1ccc(-c2ccc3ncnc(Nc4ccc(OCc5cccc(F)c5)c(Cl)c4)c3c2)o1 [Lapatinib] | 0.954
38 | Cc1cccc(CN2CCN(C(c3ccccc3)c3ccc(Cl)cc3)CC2)c1 (stereo not given) [Meclizine dihydrochloride] | -8.55
39 | CNC(=O)c1ccccc1Sc1ccc2c(/C=C/c3ccccn3)n[nH]c2c1 [Axitinib] | 2.99
40 | C[C@@H](O[C@H]1OCCN(Cc2n[nH]c(=O)[nH]2)[C@H]1c1ccc(F)cc1)c1cc(C(F)(F)F)cc(C(F)(F)F)c1 [Aprepitant] | 4.81
